# Experimental data reported in publication PMC5227109.
# Biological target: Sister chromatid cohesion protein 2 (UniProt Q04002)
# Assay: cross-link between two proteins; cross-linking mass spectrometry
# Chain of UniProt Q04002 (Q04002 whole entry): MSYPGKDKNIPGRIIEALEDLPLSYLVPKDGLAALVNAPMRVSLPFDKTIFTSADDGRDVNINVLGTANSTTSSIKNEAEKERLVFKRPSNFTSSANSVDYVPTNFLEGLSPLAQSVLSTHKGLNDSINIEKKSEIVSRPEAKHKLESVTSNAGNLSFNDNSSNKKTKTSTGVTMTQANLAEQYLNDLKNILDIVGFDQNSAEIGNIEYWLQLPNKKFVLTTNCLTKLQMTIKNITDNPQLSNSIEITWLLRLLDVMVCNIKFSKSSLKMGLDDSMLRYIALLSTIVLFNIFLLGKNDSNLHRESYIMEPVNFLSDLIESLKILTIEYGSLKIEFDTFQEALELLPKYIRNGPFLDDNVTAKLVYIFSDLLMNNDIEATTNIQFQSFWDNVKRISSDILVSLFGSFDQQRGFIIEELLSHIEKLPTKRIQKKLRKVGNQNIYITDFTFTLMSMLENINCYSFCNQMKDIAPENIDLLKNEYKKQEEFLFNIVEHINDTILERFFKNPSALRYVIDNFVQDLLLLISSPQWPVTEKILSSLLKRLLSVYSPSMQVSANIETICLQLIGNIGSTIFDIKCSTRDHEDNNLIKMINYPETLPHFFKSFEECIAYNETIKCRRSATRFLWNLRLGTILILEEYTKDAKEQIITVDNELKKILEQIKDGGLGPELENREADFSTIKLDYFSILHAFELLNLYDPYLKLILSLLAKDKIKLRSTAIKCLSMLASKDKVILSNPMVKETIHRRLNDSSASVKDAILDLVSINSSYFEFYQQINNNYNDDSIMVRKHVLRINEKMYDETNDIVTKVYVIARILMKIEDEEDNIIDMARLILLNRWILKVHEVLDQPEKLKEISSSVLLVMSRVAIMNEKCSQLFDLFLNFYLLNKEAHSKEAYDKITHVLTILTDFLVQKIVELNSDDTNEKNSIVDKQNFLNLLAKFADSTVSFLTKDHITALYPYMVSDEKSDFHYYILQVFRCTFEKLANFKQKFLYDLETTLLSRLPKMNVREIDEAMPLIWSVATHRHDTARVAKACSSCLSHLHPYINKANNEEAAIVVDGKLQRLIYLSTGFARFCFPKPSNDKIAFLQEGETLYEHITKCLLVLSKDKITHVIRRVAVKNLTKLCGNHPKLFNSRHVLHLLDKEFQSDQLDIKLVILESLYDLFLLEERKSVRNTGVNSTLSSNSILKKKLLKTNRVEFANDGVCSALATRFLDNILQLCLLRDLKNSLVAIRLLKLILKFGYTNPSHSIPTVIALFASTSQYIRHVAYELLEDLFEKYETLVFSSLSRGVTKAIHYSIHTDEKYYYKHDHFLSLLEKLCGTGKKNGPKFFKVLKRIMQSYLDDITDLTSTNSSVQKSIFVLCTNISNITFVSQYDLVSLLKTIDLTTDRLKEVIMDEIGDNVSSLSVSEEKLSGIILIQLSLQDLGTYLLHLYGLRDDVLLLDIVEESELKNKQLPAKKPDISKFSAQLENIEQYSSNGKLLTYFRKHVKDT
substance,measurement,value
"MAU2 chromatid cohesion factor homolog, P40090",listed as a hit,yes
